Compounds with a hit are over-represented: about 1.9% of the library has one in this group of screens.
ZTA DNA inh: ZTA (EBV) inhibition in EBNA-1 counter-screen; P03206; ZTA-DNA binding, fluorescence polarization; inhibition, % at 11 µM; actives 0.15% (n = 320,000); in the data active means inhibition above about 33%
Target sequence (P03206 whole entry, looked up): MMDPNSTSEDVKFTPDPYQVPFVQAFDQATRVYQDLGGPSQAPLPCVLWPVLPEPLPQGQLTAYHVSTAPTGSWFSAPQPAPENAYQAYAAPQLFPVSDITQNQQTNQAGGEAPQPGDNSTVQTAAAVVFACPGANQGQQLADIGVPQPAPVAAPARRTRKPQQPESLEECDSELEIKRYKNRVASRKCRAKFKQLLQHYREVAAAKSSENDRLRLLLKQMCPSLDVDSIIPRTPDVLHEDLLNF
PG9 binder: small molecules binding HIV-1 gp120 antibody PG9; TR-FRET gp120-PG9 antibody binding; inhibition, % at 6.7 µM; actives 0.43% (n = 360,000); in the data active means inhibition above about 8.5%
aDG glyco up: increases alpha dystroglycan glycosylation; activation, % at 10 µM; actives 0.22% (n = 360,000); Pro5-aDG cells, alpha-DG glycosylation AlphaScreen (IIH6); 0% Pro5, 100% B10-LARGE cell signal; AID 624168;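 active means activation of at least 8% versus controls, or a plate z-score of at least 8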;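 further: Pro5 are CHO cells carrying HIG-tagged alpha-DG that lacks glycosylation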
EBNA-1 inh: blocks EBNA-1 binding to DNA | actives 0.34% (n = 300,000) | inhibition, % at 14.8 µM | EBNA-1 DNA binding, fluorescence polarization; in the data active means inhibition above about 28%
NCF1 inh: inhibitors of human p47phox binding; P14598; p47phox/p22phox peptide binding, fluorescence polarization, 2 h; inhibition, % at 24.7 µM; actives 0.53% (n = 220,000); AID 1274;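 active means inhibition above about 30%, limit read from the data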;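 further: 0% = p47phox with labelled peptide and 100% = labelled peptide alone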
Target sequence (P14598 whole entry, looked up): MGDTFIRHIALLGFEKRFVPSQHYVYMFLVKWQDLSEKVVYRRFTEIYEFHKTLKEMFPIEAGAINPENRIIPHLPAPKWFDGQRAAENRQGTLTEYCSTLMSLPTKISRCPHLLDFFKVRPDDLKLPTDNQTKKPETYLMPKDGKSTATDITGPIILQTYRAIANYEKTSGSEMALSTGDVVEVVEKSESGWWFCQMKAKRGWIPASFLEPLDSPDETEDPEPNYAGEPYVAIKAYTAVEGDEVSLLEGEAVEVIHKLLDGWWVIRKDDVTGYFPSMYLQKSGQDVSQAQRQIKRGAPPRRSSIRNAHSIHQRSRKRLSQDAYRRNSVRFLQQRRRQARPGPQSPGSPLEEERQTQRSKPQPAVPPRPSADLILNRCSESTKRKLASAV
Rev-erbA mod: Rev-erb alpha (human) modulation | AID 1259318 | actives 0.79% (n = 370,000) | P20393 | activity, % at 10 µM | Rev-erbα–FITC-DNA binding, fluorescence polarization, 90 min;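 active means activity above about 14%, limit read from the data; passing the limit was not always enough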;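 further: 0% = DMSO wells with 35 nM protein and 100% = DMSO wells with 750 nM protein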
Zta DNA confirm: EBV ZTA DNA binding inhibition, confirmation; shares compounds with ZTA DNA inh; Zta-ZRE DNA binding, fluorescence polarization; inhibition, % at 11.1 µM; actives 30% (n = 320); AID 2361;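 active means mean inhibition across triplicate runs above the hit threshold derived for the original primary screen, cut at about 33% in these data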;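 further: 0% = Zta with DMSO and 100% = wells lacking Zta protein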
EBNA1 counter: counter-screen for ZTA inhibitors: EBNA-1 DNA binding inhibition; shares compounds with ZTA DNA inh; fluorescence polarization; inhibition, % at 14.8 µM; 320 tested, under 10 active; AID 2362; call rule not given here
aDG conf: alpha-DG glycosylation activation, confirmation; activation, % at 10 µM (by protocol); actives 17% (n = 600); Pro5-aDG cells, IIH6 AlphaLISA; scaled to LARGE-overexpressing B10 cells as 100%; shares compounds with aDG glyco up;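 active means activation of at least 7% in one or more replicates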;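 further: cells exposed to compound for two days before detection; 0% = DMSO-treated Pro5 cells and 100% = DMSO-treated B10-LARGE cells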
NR1D1 mod conf: confirmation of modulators of human Rev-erb alpha DNA binding. shares compounds with Rev-erbA mod. Rev-erb alpha FITC-DNA binding, fluorescence polarization, 90 min. activation, % at 25 µM. actives 61% (n = 3,000);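 active means activation at or above a set limit, or at least 3 SD above the negative control mean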;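 further: 0% = 35 nM protein with DMSO and 100% = 750 nM protein high control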
RORg DNA counter: counter-screen for Rev-erb alpha modulators: RORgamma DNA binding. shares compounds with Rev-erbA mod. purified RORgamma protein-FITC-DNA binding, fluorescence polarization. IC50, µM. actives 8% (n = 910). AID 1259320;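 active means Compounds whose fitted half-maximal concentration for disrupting protein-DNA binding is below 10 micromolar; the record names Rev-erb in its text, so the target is in doubt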
The depositor's hits bear a star; · = not tested or not shown; + = active, no number.

SMILES | ZTA DNA inh | PG9 binder | aDG glyco up | EBNA-1 inh | NCF1 inh | Rev-erbA mod | Zta DNA confirm | EBNA1 counter | others
COc1cc(C(=O)C(=O)N2CCN(c3ccc(C)cc3)CC2)cc2ccccc12 | · | 1 | 0 | · | · | -4 | · | ·
CCCCCNCC(=O)Nc1cccc(C(=O)Nc2cccc(C(F)(F)F)c2)c1 | 10 | 0 | 16* | 2 | · | -2 | · | · | aDG conf=10*
Cc1ccc2nc(-c3ccc(NC(=O)CSc4nnc(-c5cccc(Cl)c5)n4Cc4ccco4)cc3)sc2c1 | · | · | · | · | · | -3 | · | ·
OC[C@@H]1CN(Cc2ccc(-c3ccccc3)cc2)C[C@H](n2cnc3c(NC4CCC4)ncnc32)O1 | · | -2 | 7.6* | · | · | -2 | · | · | aDG conf=2
Nc1cc2nsnc2cc1Br | 68* | -34 | 6.6* | 0 | 18 | -13 | 28 | -3
COc1ccc(C2C(C(=O)c3ccc(C)o3)=C(O)C(=O)N2Cc2cccnc2)cc1OC (stereo not given) | 18 | 8 | 0 | 6 | · | 0 | · | ·
C#CCOCCOCCOCCNc1nc(N2CCN(C(=O)CCCCCCCCCCNC(=O)Cn3cc(CCCCCN)nn3)CC2)nc(N2CCN(C(=O)CCCCCCCCCCNC(=O)[C@H]([C@@H](C)CC)n3cc(CCCCN=C(N)N)nn3)CC2)n1 | 61* | · | 0 | 3 | · | · | 48* | -11
COc1ccc(-c2cc3c(=O)n(CC(=O)NCc4cccnc4)ncn3n2)cc1 | -13 | 0 | 0 | -4 | · | -4 | · | ·
O=S1(=O)C=CCN1Cc1cn(Cc2cccc(Cl)c2)nn1 | · | · | · | · | · | 0 | · | ·
OC(CNCCC1C=Nc2ccccc21)Cn1c2ccc(Cl)cc2c2cc(Cl)ccc21 (stereo not given) | 52* | -1 | -1 | 6 | 25 | -4 | 51* | 3
COCCCN1C(=O)[C@H](CC(=O)NCc2ccccc2)[C@]2(C(=O)OC)CCCCC=C12 | · | · | · | · | · | 0 | · | ·
O=C(Nc1csnn1)c1csnn1 | 49* | 0 | 0 | -22 | 1 | 5 | -1 | -1
Cc1ccc2nc(-c3ccc(SCC(=O)Nc4nc(C)cs4)nc3)[nH]c2c1 | 48* | -3 | 0 | 10 | -29 | -2 | -1 | 23
COc1cc2nc(N(CCCN(C)C)C(=O)c3ccc(S(=O)(=O)N4CCc5ccccc54)cc3)sc2cc1OC | 50* | 0 | 0 | 2 | · | 5 | 56* | 8
CCCOc1ccc(-c2csc3ncn(Cc4ccc(C(=O)O)cc4)c(=O)c23)cc1 | 43* | 1 | 0 | 12 | -16 | -2 | 5 | 4
Fc1cc(Cl)ccc1NC(=S)NCCN1CCOCC1 | 2 | 1 | 5.3* | -1 | -8 | -3 | · | · | aDG conf=-1
Cc1cccc(NC(=O)C2CCCN2S(=O)(=O)c2cccc3cccnc23)c1C (stereo not given) | · | · | · | · | · | -2 | · | ·
COc1ccc(/C=C2\CC3(OC(=O)c4ccco4)CCCN2C3)cc1 (stereo not given) | · | · | · | · | · | 2 | · | ·
COc1cccc(C(=O)Cn2c(=N)n(C)c3ccccc32)c1 | -1 | 0 | 7.5* | 7 | -6 | -3 | · | · | aDG conf=5.1*
COc1ccccc1CNc1nc2cc(-c3ccccc3C)sc2c(=O)n1C | · | 1 | 0 | · | · | 2 | · | ·
COc1ccc(Cn2cc(CN3[C@H](CC(C)C)COc4cc(Br)ccc4S3(=O)=O)nn2)cc1 | · | · | · | · | · | -2 | · | ·
C#C[C@]1(O)CCC2C3CCc4cc(O)ccc4C3CC[C@@]21C (stereo not given in full) | · | · | · | · | · | 3 | · | ·
COc1ccc(NC(=O)Cn2c(=O)oc3ccccc32)cc1 | -9 | -1 | 0 | -3 | -3 | 0 | · | ·
CCc1nc(SCC(=O)Nc2nccs2)c2oc3ccccc3c2n1 | 42* | 6 | 0 | 4 | -3 | 15* | 38* | 16 | NR1D1 mod conf=18*
C#CCOCCOCCOCCNc1nc(N2CCN(C(=O)CCCCCCCCCCNC(=O)[C@H]([C@@H](C)CC)n3cc(CCCCN=C(N)N)nn3)CC2)nc(N2CCN(C(=O)CCCCCCCCCCNC(=O)[C@H](CCCCN)n3cc(C)nn3)CC2)n1 | 56* | · | · | 6 | · | · | 68* | -9
SMILES | ZTA DNA inh | PG9 binder | aDG glyco up | EBNA-1 inh | NCF1 inh | Rev-erbA mod | Zta DNA confirm | EBNA1 counter | others
CCOC(=O)C1=C(C)NC(=O)NC1c1ccc2c(c1)OCO2 (stereo not given) | -6 | 1 | 0 | 3 | 1 | -2 | · | ·
COc1ccc(CN2C(=O)CCCC2(C)c2nnnn2-c2ccc3c(c2)OCCO3)cc1 (stereo not given) | · | · | · | · | · | 2 | · | ·
C#CCN(C)S(=O)(=O)c1ccc(N2CCCC2)cc1Br | · | · | · | · | · | -2 | · | ·
Clc1ccc(OCCSc2ncccn2)c(Br)c1 | 106* | -1 | 0 | 9 | -9 | 2 | 8 | 4
CCCCCCCCNc1ncnc2ccccc12 | 0 | · | 4 | 9 | -8 | · | · | ·
CS(=O)(=O)c1ccc2nc(NC(=O)c3ccc(NS(=O)(=O)c4ccc(F)c(F)c4)cc3)sc2c1 | 87* | 9 | 2 | 19 | -20 | 23 | 39* | 17
COc1cc2c(c(OC)c1)[C@H](/C=C/c1ccccc1)[C@@H]([C@H](O)CO)OC2 | · | · | · | · | · | -2 | · | ·
CCN(CC)S(=O)(=O)c1ccc2[nH]c(=O)cc(C(=O)Nc3cccc(C(C)=O)c3)c2c1 | -10 | -2 | 9.2* | -4 | -7 | 7 | · | · | aDG conf=-1
COC(=O)[C@@H]1C[C@@]2(c3ccccc3)c3ccccc3N(S(=O)(=O)c3ccccc3)[C@H]2N1C(=O)CNC1CCCCC1 | · | · | · | · | · | 2 | · | ·
O=C(O)CC(S)C(=O)O (stereo not given) | · | · | · | · | · | 0 | · | ·
Cc1ccccc1OCc1nnc(SCC(=O)NCc2ccco2)n1C | 35* | 0 | 0 | 13 | + | -4 | -8 | 0
O=C(CCC(=O)NNC(=O)COc1ccccc1)NCc1ccccc1 | -7 | · | 0 | -6 | -9 | -2 | · | ·
COC(=O)c1cc(C(c2ccccc2O)C2CCC(C)(C)O2)n2ccccc12 (stereo not given) | · | · | · | · | · | -2 | · | ·
CCCn1c(SCC(=O)c2ccc3c(c2)NC(=O)CO3)nc2ccccc21 | 3 | -2 | 0 | 20 | 4 | 1 | · | ·
